# High-throughput results (PubChem)
# A selection: hits, their analogues and other compounds. The true share with any hit is near 13%.
# USP17 block: human USP17-like deubiquitinase inhibition; inhibition, % at 50 µM; actives 6.5% (n = 47,000); purified USP17, Ub-rhodamine cleavage fluorescence, 3 h; AID 1645855; A8MUK1
# USP28 inh: blocks human USP28 ubiquitin-rhodamine cleavage | inhibition, % at 25 µM | Q96RU2 | actives 3% (n = 47,000) | purified USP28, Ub-rhodamine cleavage fluorescence, 30 min | AID 1645857
# USP30 block: blocks human USP30 ubiquitin-rhodamine cleavage; Q70CQ3; purified USP30, Ub-rhodamine cleavage fluorescence; inhibition, % at 25 µM; actives 5.3% (n = 47,000); AID 1645860
# Target sequence (Q70CQ3 whole entry, looked up): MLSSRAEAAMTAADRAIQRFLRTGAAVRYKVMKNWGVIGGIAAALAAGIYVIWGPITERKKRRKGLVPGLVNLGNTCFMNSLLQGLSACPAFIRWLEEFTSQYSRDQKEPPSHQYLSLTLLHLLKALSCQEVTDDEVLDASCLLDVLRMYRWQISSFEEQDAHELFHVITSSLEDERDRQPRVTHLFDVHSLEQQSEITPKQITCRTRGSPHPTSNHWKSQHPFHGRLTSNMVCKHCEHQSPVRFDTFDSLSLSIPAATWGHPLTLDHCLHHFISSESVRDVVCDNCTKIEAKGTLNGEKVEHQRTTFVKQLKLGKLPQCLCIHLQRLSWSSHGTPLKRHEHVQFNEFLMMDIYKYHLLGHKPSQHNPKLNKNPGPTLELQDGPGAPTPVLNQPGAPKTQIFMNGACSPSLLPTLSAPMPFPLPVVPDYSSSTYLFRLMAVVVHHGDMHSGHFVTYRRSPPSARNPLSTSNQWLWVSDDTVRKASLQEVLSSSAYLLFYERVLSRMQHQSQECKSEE
# USP8 inh: human USP8 deubiquitinase inhibition; P40818; purified USP8, Ub-rhodamine cleavage fluorescence, 30 min; inhibition, % at 20 µM; actives 4.2% (n = 47,000)
# OTUD3 block: blocks human OTUD3 ubiquitin-rhodamine cleavage | inhibition, % at 25 µM | purified OTUD3, Ub-rhodamine fluorescence, 2 h | actives 0.7% (n = 47,000) | Q5T2D3
# The depositor's hits bear a star; i = inactive; nt = no result shown. Rule as the data show it: active = inhibition above about 30%; inactive = the rest.
SMILES,USP17 block,USP28 inh,USP30 block,USP8 inh,OTUD3 block
Cn1ccc(-c2nc3ccccc3s2)n1,5,13,15,6,15
Cc1ccc(S(=O)(=O)N2CCC3(CC2)OC(=O)Nc2ccccc23)cc1,9,0,16,35*,-7
COC(=O)CCCNC(=O)C1c2ccccc2C(=O)N(Cc2ccccc2)C12CCCC2 (configuration not stated),19,-11,-33,45*,-6
CCCn1c(=O)c2sccc2n2c(CCC(=O)NC3CCC(C)CC3)nnc12 (configuration not stated),nt,12,40*,25,23
OCC1CSC(c2ccccc2O)=N1 (configuration not stated),30*,10,27,1,8
O=C(NCCN1CCCC1)C1CCN(c2cnc(N3CCCCC3)nc2)CC1,-25,78*,-44,0,-18
Cc1nn(-c2cc(N(C)C)ncn2)c(C)c1CCC(=O)NCc1ccccc1Cl,-6,-3,0,-5,0
O=C(NCc1ccc2c(c1)OCO2)c1cccc(-c2cnc(N3CCCC3)nc2)c1,30*,14,43*,29,14
Cc1ccc(NS(=O)(=O)c2ccc3c(c2)NC(=O)CC(C)S3)cc1F (configuration not stated),-14,-7,-24,3,-15
COc1cc(O)c2c(O)c3c(cc2c1)CC(C)OC3=O (configuration not stated),75*,64*,-56,29,53*
O=C(c1cc(F)cc(F)c1)N1CCN(c2nnc3ccccn23)CC1,nt,-13,-9,-10,-13
O=C(C[C@@H]1CCN2C[C@@H]1CCCOc1ccccc1CN(C(=O)c1cccnc1)CC2=O)N1CCOCC1,78*,86*,92*,19,7
CCC(C)c1ccc(-c2csc(Cn3c(CN4CCN(C)CC4)nc4ccccc4c3=O)n2)cc1 (configuration not stated),58*,-6,-25,-4,2
c1ccc(-c2noc(-c3cc(-c4ccncc4)nc4ccccc34)n2)nc1,53*,22,14,-7,-1
COc1ccc(CN2C(=O)N[C@@H](CCC(=O)Nc3ccc(OC)cc3)C2=O)cc1,13,4,13,12,3
COc1ccc(C(=O)Nc2ccc(-c3nc4ccccc4[nH]3)cc2)cc1S(=O)(=O)N1CCOCC1,51*,10,50*,0,8
CCCN1CN=C(Nc2nc(C)c3cc(OC)ccc3n2)NC1,12,4,19,9,14
O=C(c1ccc2c(c1)N(Cc1ccc(F)cc1)C(=O)c1ccccc1S2=O)N1CCN(c2ccccn2)CC1 (configuration not stated),16,26,40*,12,-1
COc1cc(CN2CCN(C/C=C/c3ccccc3)CC2)cc(OC)c1O,1,9,2,-40,6
COc1ccccc1CNC(=O)CCn1c(=O)c2ccccc2n(Cc2cccc([N+](=O)[O-])c2)c1=O,6,7,28,-4,9
O=S1(=O)CCN(Cc2ccccc2)c2c(OCC3CCCO3)nc(F)c(Cl)c21 (configuration not stated),-1,5,-3,-18,-1
Cc1ccc(NC(=O)CCc2ccc3nc[nH]c3c2)cc1F,-6,35*,-11,5,-6
O=C1OC(C(=O)Nc2nc3c(ccc4ccccc43)s2)Cc2ccccc21 (configuration not stated),39*,6,9,29,15
CCc1nc2ccc(C(=O)NCc3ccc(OC)cc3)cc2nc1CC,12,11,-7,3,2
CC1=N[C@@]2(CC[C@@H]3CN(S(C)(=O)=O)C[C@@H]32)C(=O)N1CC1CC1,7,7,11,10,9
SMILES,USP17 block,USP28 inh,USP30 block,USP8 inh,OTUD3 block
C[C@]12C(=O)N(Cc3ccco3)CC(=O)N1CC(c1ccc(Cl)cc1)c1c2[nH]c2ccccc12 (some centres not stated),31*,3,-51,-14,-2
NC(=O)c1cccc(NC(=O)COc2ccc(Cl)c3ccccc23)c1,9,2,-18,19,1
COc1ccc(S(=O)(=O)Nc2ccc3c(c2)N(C(C)=O)CC3)cc1OC,7,6,5,-3,8
COc1ccc(-c2nc(-c3ccc(=O)[nH]c3)no2)c(C)c1,-45,-36,-155,-59,-17
O=C(NCc1ccc(F)cc1)C(c1ccccc1)c1ccccc1,3,13,31*,10,23
Cc1ccc(CN2CC[C@H]3COC(=O)N[C@@H]3C2)cc1,-7,-10,0,1,1
CC(=O)c1ccccc1NC(=O)COc1ccc(-c2ccc(C#N)cc2)cc1,78*,9,5,16,5
O=C(CCc1nnc2n(Cc3ccccc3)c(=O)c3ccccc3n12)N1CCC(Cc2ccccc2)CC1,14,22,38*,17,11
Cc1nc2ccc(C(=O)N3[C@H](Cc4cccc(F)c4)C[C@@H]4NC(=O)CCCC[C@H]43)cc2[nH]1,-3,-2,-21,10,1
Cc1[nH]c(C)c(S(=O)(=O)N2CCC(C(=O)Nc3ccccc3)CC2)c1C(=O)N1CCCCC1,-14,-6,2,-6,-4
O=C(c1cccnc1)N1Cc2ccnn2CC(COc2cccnc2)C1 (configuration not stated),7,8,28,-17,8
O=C(Nc1cc(F)ccc1F)N1CCN(c2cc(-c3ccncc3)[nH]n2)CC1,nt,4,0,-2,7
COc1ccc(OC)c(NC(=O)CNC(c2ccccc2)c2ccccc2)c1,12,17,33*,28,23
OCC(CNc1ncnc2scc(-c3ccc(F)cc3)c12)Cc1ccco1 (configuration not stated),0,-9,-27,-11,-18
CN1CC2CN(S(=O)(=O)c3cccc(Cl)c3)CCN2Cc2ccccc21 (configuration not stated),-144,-209,i,-185,-198
Cc1cnc(CN2CCCC(c3ccc4cn[nH]c4n3)C2)cn1 (configuration not stated),-12,0,-2,2,47*
CC(=O)Oc1cn(CCCN2CCCC2=O)c2nc(C)n3c4ccccc4nc3c12,-170,-213,i,-78,-171
O=C(CSc1nc2ccncc2[nH]1)Nc1ccc(Br)cc1F,61*,0,19,35*,-1
O=C(Nc1ccccn1)N1C[C@@H]2c3nccn3-c3ccccc3[C@@H]2C1,14,9,34*,19,13
CCc1cc(C(=O)Nc2ccc(C3CCc4nncn4C3)cc2)on1 (configuration not stated),0,34*,22,3,6
COc1ccc(NC(=O)Cn2c(=O)n(CCC(=O)NCc3ccccc3)c(=O)c3sccc32)cc1Cl,47*,2,15,19,5
COc1ccccc1NC(=O)N1CCc2nc3ccccc3n2CC1,5,4,-10,9,0
O=C1NC(=N/N=C/c2ccccc2)SC1Cc1cc(C(F)(F)F)ccc1Cl (configuration not stated),36*,8,35*,-45,29
Cc1cc(C)cc(NC(=O)Cc2nnc3ccc(-c4nc(C)no4)cn23)c1,0,-4,-22,15,0
COc1ccc(/C=C/C(=O)Nc2ccc(C)cn2)cc1,70*,nt,nt,9,1
COc1ccc(-c2c(NC(=O)c3cc(F)cc(F)c3)n[nH]c2C)cc1OC,nt,13,27,-13,14
